Values joined by “and” are separate entries in the source; they are usually repeats but may differ in a detail not shown here. Equal values may be shown once. Some compounds were tested as several samples or in several runs, with calls that do not always agree. Active and inactive are the calls of the source.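 Rule for the calls: active = compounds whose dose series gives a full or clear partial fitted curve of increased nuclear translocation; inconclusive = weak partial curve or effect only at the top dose; inactive = no dose-dependent translocation response.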
molecular target: Glucocorticoid receptor (Homo sapiens) (UniProt P04150); assay: GR-GFP Redistribution (AID 450); conditions: U2OS GR-GFP nuclear translocation, laser cytometry, 2 h
Description: NIH Molecular Libraries Screening Centers Network [MLSCN]
NIH Chemical Genomics Center [NCGC]
The glucocorticoid receptor (GR) Redistribution assay (BioImage) enables the visualization of GR cytoplasmic to nuclear translocation by the use of a GR-GFP fusion. GR is normally cytosolic, however ligands such as dexamethasone, cause nuclear translocation where the protein binds to response elements and interacts with various co-factors to modulate transcription. Because both functional agonists and antagonists can induce nuclear translocation, this assay can detect ligands regardless of their effects on gene expression. GR-GFP expressing U20S cells were used here. Dexamethasone was the positive control for translocation and data normalization. Detection of nuclear translocation was performed in 1536-well plates using the Acumen laser scanning plate cytometer (TTP LabTech). Validation of this assay and a detailed protocol have been described.
NCGC Assay Protocol Summary:
GR-GFP U2OS cells were maintained in DMEM with Glutamax and high glucose, 1% v/v penicillin-streptomycin, and 0.5 mg/mL Geneticin. For cell culture, 10% […] fetal bovine serum (FBS) was used (Invitrogen #26140-079). For cell plating 10% dextran, charcoal-stripped FBS (Hyclone SH30068.03) was used. U2OS cells were trypsin treated, suspended in medium, and passed through a 40 um basket filter. The cells were seeded at 600 cells/5 uL/well into clear-bottom black sided 1536-well plates and incubated for approximately 20 hrs, 37degC, 5%, CO2 in a tissue culture incubator. Twenty-three nL of compound was delivered by pin tool and the plates were incubated as above for 2 hrs. The compounds were tested as a 7-point titration ranging from 46 uM to 0.6 nM. The cells were fixed using the Kalypsys Washer/Dispenser station. The fixing protocol involved aspiration of the cell media, addition of 6 uL/well of PBS, aspiration of PBS, addition of 5uL/well of 100% methanol, aspiration of methanol, and addition of 3 uL/well PBS with 1.5 uM propidium iodide (PI). The plates were read by the Acumen Explorer using a 1 x 8 um scan of the whole well area. PI fluorescence triggered the collection of PI and GFP signals. A nuclei population was defined by a 10 to 100 um width and depth filter that eliminated small and large fluorescent particles. Two subpopulations of nuclei were then defined by peak intensity of GFP fluorescence to obtain translocated and untranslocated objects. The number of translocated objects was used for data normalization.
Keywords: NIH Roadmap, MLSCN, MLI, MLSMR, sOGT, qHTS, NCGC
Potency is the fitted concentration of half-maximal effect.

Glucocorticoid receptor (Homo sapiens), sequence (P04150 whole entry, looked up): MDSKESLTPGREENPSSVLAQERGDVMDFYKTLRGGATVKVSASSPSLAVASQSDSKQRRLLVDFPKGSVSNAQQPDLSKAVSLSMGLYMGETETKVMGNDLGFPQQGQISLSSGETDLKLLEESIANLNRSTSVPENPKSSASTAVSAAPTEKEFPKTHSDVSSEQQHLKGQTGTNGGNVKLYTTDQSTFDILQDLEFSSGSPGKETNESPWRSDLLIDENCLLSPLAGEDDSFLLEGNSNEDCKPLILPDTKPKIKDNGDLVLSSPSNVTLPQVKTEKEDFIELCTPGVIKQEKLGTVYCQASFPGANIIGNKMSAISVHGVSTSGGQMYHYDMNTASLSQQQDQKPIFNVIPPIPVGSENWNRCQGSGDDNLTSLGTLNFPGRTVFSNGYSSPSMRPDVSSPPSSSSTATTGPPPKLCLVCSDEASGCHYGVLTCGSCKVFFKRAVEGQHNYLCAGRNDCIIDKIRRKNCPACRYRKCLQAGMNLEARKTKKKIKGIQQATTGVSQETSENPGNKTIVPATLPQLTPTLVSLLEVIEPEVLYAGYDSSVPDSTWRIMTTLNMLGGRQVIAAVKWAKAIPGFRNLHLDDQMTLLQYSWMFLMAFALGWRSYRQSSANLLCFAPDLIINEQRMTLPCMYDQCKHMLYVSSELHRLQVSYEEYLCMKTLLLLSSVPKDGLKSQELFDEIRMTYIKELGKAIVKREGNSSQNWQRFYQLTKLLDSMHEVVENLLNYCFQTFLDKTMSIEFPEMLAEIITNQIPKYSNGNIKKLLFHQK

| SMILES | Potency |
| --- | --- |
| CC[C@@]1(O)C(=O)OCc2c1cc1n(c2=O)Cc2cc3c(CN(C)C)c(O)ccc3nc2-1 | > 46 µM (inactive) |
| CNCCCC12CCC(c3ccccc31)c1ccccc12 | > 46 µM (inactive) and > 20.6 µM (inactive) |
| CCC1(c2ccccc2)C(=O)NCNC1=O | > 46 µM (inactive) and > 20.6 µM (inactive) |
| CN(C)C(=O)C(CCN1CCC(O)(c2ccc(Cl)cc2)CC1)(c1ccccc1)c1ccccc1 | > 46 µM (inactive) and > 20.6 µM (inactive) |
| O=C1N(c2ccccc2)c2ccccc2C1(Cc1ccncc1)Cc1ccncc1 | > 46 µM (inactive) |
| Cc1cc(C(C)(C)C)cc(C)c1CC1=NCCN1 | > 46 µM (inactive) and > 20.6 µM (inactive) |
| Clc1ccc2c(c1)C(N1CCNCC1)=Nc1ccccc1O2 | > 46 µM (inactive) and > 20.6 µM (inactive) |
| O=C(c1ccc(F)cc1)C1CCN(CCn2c(=O)[nH]c3ccccc3c2=O)CC1 | > 46 µM (inactive) and > 20.6 µM (inactive) |
| COc1nc(C)nc(Cl)c1NC1=NCCN1 | > 46 µM (inactive) and > 20.6 µM (inactive) |
| CN(C)CCC=C1c2ccccc2C=Cc2ccccc21 | > 46 µM (inactive) and > 20.6 µM (inactive) |
| CCOC(=O)C(C)(C)Oc1ccc(Cl)cc1 | > 46 µM (inactive) |
| CC[N+](CC)(CC)CCOc1cccc(OCC[N+](CC)(CC)CC)c1OCC[N+](CC)(CC)CC | > 46 µM (inactive) and > 20.6 µM (inactive) |
| O=c1c(-c2ccc(O)cc2)coc2cc(O)cc(O)c12 | > 46 µM (inactive) |
| NCCc1cnc[nH]1 | > 46 µM (inactive) |
| COc1ccc2c(c1)c(CC(=O)O)c(C)n2C(=O)c1ccc(Cl)cc1 | > 46 µM (inactive) and > 20.6 µM (inactive) |
| CN1CCC(=C2c3ccccc3CC(=O)c3sccc32)CC1 | > 46 µM (inactive) and > 20.6 µM (inactive) |
| OCCN1CCN(CCCN2c3ccccc3Sc3ccc(C(F)(F)F)cc32)CC1 | > 46 µM (inactive) and > 20.6 µM (inactive) |
| Cn1c(=O)c2c(ncn2C)n(C)c1=O | > 46 µM (inactive) |
| CCOC(=O)Nc1ccc(NCc2ccc(F)cc2)nc1N | > 46 µM (inactive) |
| Cc1cn([C@H]2C[C@H](N=[N+]=[N-])[C@@H](CO)O2)c(=O)[nH]c1=O | > 20.6 µM (inactive) |

| SMILES | Potency |
| --- | --- |
| COC(=O)Nc1nc2ccc(C(=O)c3cccs3)cc2[nH]1 | > 46 µM (inactive) and > 20.6 µM (inactive) |
| Cc1cc(C(C)(C)C)c(O)c(C)c1CC1=NCCN1 | > 46 µM (inactive) and > 20.6 µM (inactive) |
| CN(C)CCCN1c2ccccc2CCc2ccc(Cl)cc21 | > 46 µM (inactive) and > 20.6 µM (inactive) |
| N[C@@H](Cc1c[nH]c2ccc(O)cc12)C(=O)O | > 46 µM (inactive) |
| Clc1ccccc1C(c1ccccc1)(c1ccccc1)n1ccnc1 | > 46 µM (inactive) and > 20.6 µM (inactive) |
| CN1C(C(=O)Nc2ccccn2)=C(O)c2ccccc2S1(=O)=O | > 46 µM (inactive) and > 20.6 µM (inactive) |
| Cc1ccc(C(=O)Nc2ccc(S(=O)(=O)O)c3cc(S(=O)(=O)O)cc(S(=O)(=O)O)c23)cc1NC(=O)c1cccc(NC(=O)Nc2cccc(C(=O)Nc3cc(C(=O)Nc4ccc(S(=O)(=O)O)c5cc(S(=O)(=O)O)cc(S(=O)(=O)O)c45)ccc3C)c2)c1 | > 46 µM (inactive) |
| COc1ccc(C2CNC(=O)C2)cc1OC1CCCC1 (stereo not given) | > 20.6 µM (inactive) |
| COc1ccc2[nH]cc(CCNC(C)=O)c2c1 | > 46 µM (inactive) and > 20.6 µM (inactive) |
| NS(=O)(=O)c1cc2c(cc1Cl)NCNS2(=O)=O | > 46 µM (inactive) and > 20.6 µM (inactive) |
| Nc1nc2c(ncn2COC(CO)CO)c(=O)[nH]1 | > 46 µM (inactive) and > 20.6 µM (inactive) |
| O=C1c2c(O)ccc(O)c2C(=O)c2c(NCCNCCO)ccc(NCCNCCO)c21 | > 46 µM (inactive) and > 20.6 µM (inactive) |
| NCCS(=O)(=O)O | > 46 µM (inactive) |
| Cn1ccc2cc3c(cc21)CCN3C(=O)Nc1cccnc1 | > 46 µM (inactive) |
| NC(=O)OCC(COC(N)=O)c1ccccc1 | > 46 µM (inactive) and > 20.6 µM (inactive) |
| NC(=O)NO | > 46 µM (inactive) |
| CN1CCN(C2=Nc3cc(Cl)ccc3Nc3ccccc32)CC1 | > 46 µM (inactive) and > 20.6 µM (inactive) and 2.68 µM (active) |
| CN(C)c1nc(N(C)C)nc(N(C)C)n1 | > 46 µM (inactive) and > 20.6 µM (inactive) |
| NCCCCCC(=O)O | > 46 µM (inactive) and > 20.6 µM (inactive) |
| CC(C)NCC(O)COc1ccc(CCOCC2CC2)cc1 (stereo not given) | > 20.6 µM (inactive) |
